{
  "source": "the supplement of paper PMC12632987",
  "binders": {"B1": {"name": "GBRAP_64_6479 (protein)", "chain": "NEEIEELLEELLEAARRLLALFERENPELAPEAQEIVDLLEEAKTASLEERLDLVLEVTDRLHALLRDPRVTPEQRDALLEALDLAMALAALLAEEVEKE"}, "B2": {"name": "GBRAP_80_6846 (protein)", "chain": "AAARLAAELAALKALLPEVAEDAKEAVALARELGVPDADIADYLAALNELAKLDPELAAALLKELLADLREEKAEGDSENALAVVRGYTGEALMEAEELE"}, "B3": {"name": "GBRAP_80_6848 (protein)", "chain": "AEERLAAALAALEALLPEVAEEARELVALARELGVPDEEIAAFLEALNELAKLDPELAAELIREALEDMKELKEEGDSENALAVVRGYTGDALMAAEELE"}, "B4": {"name": "GBRAP_80_6856 (protein)", "chain": "AAAALAAALAALKALLPEVAEDAKEIVEIARELGVPDADIADLMEALAELAKVDPELAAELIKELLEELKEEKERGDAERALAVVRGYAGEALMLAEELE"}, "B5": {"name": "GBRAP_166_4906 (protein)", "chain": "MKEEKIEELIERAEELIEELKEADEEEALELLIEIGEVLRELKELGASEEEILELVRRTLEAVKERGLSVRVAAGIIAEVADFDEEMREKLDEIAREVEA"}, "B6": {"name": "GBRAP_78_6635 (protein)", "chain": "EVEELIDKALEKVSEAAKAALKLPLDLRAEVLDELSDAAVELVEAEEGEDKEEELEEALEELEEALEIVEENDSPLTEEIKKLLEEAIELVKKAIEELKE"}, "B7": {"name": "GBRAP_52_6046 (protein)", "chain": "MEEEARKLAKELLELVLEGKEEEARKLAREIAETKNEEEILKIAEELAKLVLEGDKETAEAGIKAAEIMAEELEKAGRDEGLADLILATVYGAAYKRLQK"}, "B8": {"name": "GBRAP_160_4784 (protein)", "chain": "MERVEKVAKRFREAAKRALELSKGETAENRANIVDVELGSAILELEEEGLLNDEEEEVAAEVRDELVAEILANPNLTDEELKALLEKAVEELRKRLEELE"}, "B9": {"name": "GBRAP_160_4344 (protein)", "chain": "SEEKEKLLKFVDEEFEEAIELIKGESIEQRKVIISGTFGEILMELSESPIISDELEDEVREIEDELLEYLDKNPDLSEEEIKELIKEAREKVKEAIEKHT"}, "B10": {"name": "GBRAP_35_5577 (protein)", "chain": "EDEEMLLETVEDLAEATIEAIKEGNLDLAIALLKAFLRTAKIAIEDLKNNKEALEKIAELLEKVIEEIKKYLSDNPEVQELKKELEELLKEAKEKLKKVK"}, "B11": {"name": "GBRAP_35_5576 (protein)", "chain": "EDKEMLLETVEDLAEATIEAIKEGDVDLAIALLKAFLRTAKLAVEELENDLEALEKIAELLKKVIEEIKKHLADNPEMQKLLKELEKLLKEVKEKAEKVK"}, "B12": {"name": "GBRAP_52_5857 (protein)", "chain": "SSARMRALAEELLALRLAGKEEELEARVKELVATLSEEEILALLEELAALAKEADKEGAEAILDVAELLADEAEEAGFDEDELSYALAEVAAAAYKQLQK"}, "B13": {"name": "GBRAP_128_3469 (protein)", "chain": "MTEEAVERTRKILEEMKKASPEEARELFKELFEWLLTLPLEVVEAVVEEIEKHLPELSAEKLEILAEVADEAMPKATPEKAALLADLRSSALLEAEKLEE"}, "B14": {"name": "GBRAP_35_5506 (protein)", "chain": "DSMSTIADMLVATIDDTVLAIPDLDVETAVQISRQLIRSAREVAEDLKDDPEGLKRLRDSMERLRDALVKHYGDNPLAQEAIKEIDELIKELEERIKEAE"}, "B15": {"name": "GBRAP_128_3267 (protein)", "chain": "MNPEVVAYAEAFVEKLKAAGPEEAKKLADELMEKLKTMSLEEVEQFVEVLEKKLKELSVEKLEILADAARKHRDEFSPEKANLVAGLEVEALNEAVEKEE"}, "B16": {"name": "GBRAP_160_3969 (protein)", "chain": "SEEVEKLLKEIDEIFEEAKEMIVGESFENRLTIVRVAVGEVLLLLSENPLVSDEAEDKVDEIGDELIATIEANPDLTEEEIKELIDKAEEEIKKIIKEDA"}, "B17": {"name": "GBRAP_125_3096 (protein)", "chain": "HMEEILEALKLLAKALGFSEEEAEELARLAANSSVKQTLYALFAAEGYEELADLVEKLTEEQAKEVLLELAKWLKENPNASKEEVVKKAKELAKKALAKA"}, "B18": {"name": "GBRAP_160_4666 (protein)", "chain": "MEELEKLMKELEEIAKEAVEMTKGQSHEERVAIIRVMKGEIILELEESKIATDEVVDYADELGDELIAYVAANPDLTEEELQELLDKMLKEIEEKLKEEL"}, "B19": {"name": "GBRAP_128_3471 (protein)", "chain": "AVEEARKRTEEIMEKMKEANDEEFKKLAEELAEWLLTLPVEEVEAAVEVIKEHLPELSAEKLEILADVLDKAMPKATPEKAALFADVRSEALLLAEEKEE"}, "B20": {"name": "GBRAP_166_4959 (protein)", "chain": "SLEEVRARLEAALAAFEAEGASLSLEERRDRLVEIAELLGEAARAGLPREELLEAAVRLLLLARAAGLSPAFVEAALVNIAGLPVELVDEALARAEALAA"}, "B21": {"name": "GBRAP_26_5483 (protein)", "chain": "REREILDELEAKVKAILADEPAEVRAAVVAEAIDALIEFAEVVEANINDEEKIEKAKKEALEEMRKFLEDLGIPEDKREKVVKALAEALEKVEKAIKEEA"}, "B22": {"name": "GBRAP_160_4794 (protein)", "chain": "SERIEKVAEIFREEAERALEMARGETVEERVAIFDVELGSAIMEAIEEGLLNDEEEDIAIEVRDELVEEVRRNPELTEEELRELARRKIEELRERLEELE"}, "B23": {"name": "GBRAP_9_7151 (protein)", "chain": "MEELFKKVKEILEDAFEEVKEVVPEEVKPIVDEKREEVLKRLEELAKDPNVTKEELKEEAKELVDEFEEAIKEKVDEETAKMVEAIALTAKLEIEEVAEE"}, "B24": {"name": "GBRAP_160_4218 (protein)", "chain": "MELVKKLVEIVREEFEEALELIEGESPEERRVILDVAVGNVILESMEIEGVTDEMEETVEEMSEELAEELLEAADESPEERRELIEERVEELEKELKKLE"}, "B25": {"name": "GBRAP_160_4217 (protein)", "chain": "MELVEKLVEIVREEFEEALELIEGESEEERRVILDVAVGNVILEAMEIPGVTDEMEEVVEEKSRELAEELLEARDKSEEERRKLIEERVEELREELEKLE"}, "B26": {"name": "GBRAP_160_4215 (protein)", "chain": "DEIVEKLVEIAREEFEEALELIEGESEEERRVILDVAVGNVILEASEIPGVTDEMEETVDRMSEELARELLEAAGESEEERRALIEERTEELRKELKKLA"}, "B27": {"name": "GBRAP_160_4516 (protein)", "chain": "SPKLERIEKLVEEARERIIEVIDEGDVEAAITVAAVEFGEVIMEIAEDESMSDEAEDAAAEIRDKLVEELKKAKDASKEEKKKIVEEKSKELIEKLKKLS"}},
  "note": "In all, about 4,500 sequences were measured (“median log2 fold change of GCK-ALFA target abundance (FLAG IP / Myc IP barcode read proportion)”: median about 0.078, lowest 2% from about -0.6 on). Many of the other results were omitted from the sample, so the lowest values are more common in it than they were.",
  "data": [
    {"target": "GABARAP, O95166", "sequence (O95166 whole entry, the tested form may be a part)": "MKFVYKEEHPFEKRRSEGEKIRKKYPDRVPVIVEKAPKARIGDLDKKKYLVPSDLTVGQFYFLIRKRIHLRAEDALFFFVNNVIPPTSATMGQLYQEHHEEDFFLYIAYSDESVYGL", "experiment": "median log2 fold change of GCK-ALFA target abundance (FLAG IP / Myc IP barcode read proportion) (log2 ratio); each designed protein is fused to an ALFA-tag nanobody in HEK293 cells to bring the named protein to FLAG-tagged glucokinase (GCK); Myc marks an untargeted standard; higher = target protein stabilised (more abundant)", "details": "target protein: 3xFLAG-MCP-GCK-ALFA reporter; HEK293 landing pad (RPLP)", "summary_of_the_method": "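An ALFA-nanobody-fused binder library was recombined into HEK293 landing-pad cells and induced with 2 μg mL^−1 doxycycline. Cells were transfected with a plasmid expressing a FLAG-tagged target and a Myc-tagged standard. After 48 h, lysates underwent anti-FLAG and anti-Myc immunoprecipitation, and circular RNA barcodes were reverse transcribed, amplified and sequenced. Target abundance is the per-binder median log2 ratio of FLAG to Myc barcode read proportions. Barcodes needed ≥10^−7 proportion in both replicates, binders ≥3 barcodes per replicate, and a 10^−6 pseudocount was added; the two replicates were pooled.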", "values": [
      {"binder": "B1", "median log2 fold change": -0.254},
      {"binder": "B2", "median log2 fold change": -0.698},
      {"binder": "B3", "median log2 fold change": -0.203},
      {"binder": "B4", "median log2 fold change": -0.242},
      {"binder": "B5", "median log2 fold change": -0.128},
      {"binder": "B6", "median log2 fold change": -1.21},
      {"binder": "B7", "median log2 fold change": -0.00871},
      {"binder": "B8", "median log2 fold change": 0.242},
      {"binder": "B9", "median log2 fold change": -0.232},
      {"binder": "B10", "median log2 fold change": 0.248},
      {"binder": "B11", "median log2 fold change": -1.27},
      {"binder": "B12", "median log2 fold change": -0.305},
      {"binder": "B13", "median log2 fold change": 0.314},
      {"binder": "B14", "median log2 fold change": -0.631},
      {"binder": "B15", "median log2 fold change": 0.119},
      {"binder": "B16", "median log2 fold change": -0.61},
      {"binder": "B17", "median log2 fold change": 0.229},
      {"binder": "B18", "median log2 fold change": -1.11},
      {"binder": "B19", "median log2 fold change": 0.298},
      {"binder": "B20", "median log2 fold change": 0.117},
      {"binder": "B21", "median log2 fold change": 0.341},
      {"binder": "B22", "median log2 fold change": 0.169},
      {"binder": "B23", "median log2 fold change": 0.225},
      {"binder": "B24", "median log2 fold change": -0.299},
      {"binder": "B25", "median log2 fold change": -0.6},
      {"binder": "B26", "median log2 fold change": -0.331},
      {"binder": "B27", "median log2 fold change": 0.404}
    ]}
  ]
}
